The values that follow come from PubChem BioAssay AID504850 (National Center for Advancing Translational Sciences (NCATS), 2011).

The structures appear in SMILES notation. Screen size: about 2,300 compounds; about 1,200 (52%) were called active. Inconclusive results (about 34%) are left out. Calls come from the whole dose curve; as a rule, active = well fitted inhibition curve with a large enough effect; inconclusive = small, poorly fitted or top-dose-only effect, or effect the other way; inactive = no such curve, though single readings can be large or run the other way. The set was probably picked from earlier hits. This is one part of the list.
Potency is the fitted concentration of half-maximal effect.

The assay is described as follows: Confirmation screen for delayed death inhibitors of the malarial parasite plastid, 48 hour incubation. Note: nearly all actives have a fitted effect of over 65% in size. The following applies: P. falciparum-infected erythrocytes, luciferase growth; series mostly up to 28.7 µM. In short, it runs like this: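 Erythrocytes infected with luciferase-expressing P. falciparum (2% hematocrit, 0.1% parasitemia) incubated with compounds 48 hours at 37 C, 5% CO2, in RPMI/Albumax. Growth inhibition scored as reduced luminescence after detection reagent.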
As to `Cc1cc(C)cc(NC(=O)c2cccnc2)c1`, the Potency entry was “inactive”.

Turning to `Oc1ccc(Cl)cc1CNc1cnc2ccccc2c1`, the Potency was 12.6 µM (active).

In the case of `N#CC(C#N)=C1C=CC=CN1/C(=C\c1ccco1)C(=O)c1ccc(Cl)cc1`, the Potency is 14.1 µM (active).

With `COc1ccc(-c2nc(N3CCN(C)CC3)sc2-c2ccc(OC)cc2)cc1`, the Potency was 15.8 µM (active).

Take `O=C(COc1cccc2ccccc12)Nc1ccc(Cl)cc1C(=O)O`: the Potency entry is “inactive”.

As to `Cn1ccc(=Nc2ccc(NC(=O)c3ccc(N=c4ccn(C)c5ccc([N+](=O)[O-])cc45)cc3)cc2)cc1`, the Potency is 0.199 µM (active).

Regarding `COc1ccccc1N1CCN(S(=O)(=O)c2ccc(-n3cnnn3)cc2)CC1`, the Potency entry is “inactive”.

Regarding `CC(C)(C)OC(=O)[C@H](Cc1ccccc1)NC(=O)c1nc[nH]c1C(=O)N1CCN(C(=O)OC(C)(C)C)CC1`, the Potency was 12.6 µM (active).

In the case of `Cc1cc(=O)oc2ccc(OCC(=O)N3CCc4ccccc43)cc12`, the Potency is 10 µM (active).

As for `O[C@@H](c1cc(C(F)(F)F)nc2c(C(F)(F)F)cccc12)[C@H]1CCCCN1`, the Potency is 0.178 µM (active).

Consider `O=c1c(Cl)cc(Cl)nn1-c1ccccc1`, for which the Potency was 12.6 µM (active).

For `O=C(CCl)Nc1ccc2c(c1)OCO2`, the Potency is 2.24 µM (active).

On to `Nc1nc(CCl)nc(N(c2ccccc2)c2ccccc2)n1`, for which the Potency was 8.91 µM (active).

As for `CN1CCN(c2ccccc2NC(=O)c2cccc(OCc3ccccc3)c2)CC1`, the Potency is 7.94 µM (active).

Turning to `COc1ccc([N+](=O)[O-])c(S(=O)(=O)c2ccccc2)n1`, the Potency entry was “inactive”.

Consider `COc1ccc(C(=O)NC2CCCc3c2cnn3-c2cccc(C)c2C)o1` (stereo not given), for which the Potency was 12.6 µM (active).

Consider `O=C(NC1CCCCC1)N1CCN(c2ccc([N+](=O)[O-])cc2)CC1`, for which the Potency was 11.2 µM (active).

`COc1ccc(S(=O)(=O)N/N=C(/C)c2ccco2)cc1`: the Potency entry was “inactive”.

`O=C(CCl)Nc1ccc(Sc2ccc(NC(=O)CCl)cc2)cc1`: the Potency is 2.51 µM (active).

`Cn1nc(C(F)(F)F)c(C(=O)Nc2ccc(F)cc2F)c1Sc1ccc(C(F)(F)F)cc1`: the Potency is 12.6 µM (active).

Turning to `Cc1nc([N+](=O)[O-])c(Br)n1CC(=O)c1ccc(F)cc1`, the Potency is 12.6 µM (active).

In the case of `Cn1c(/C=C/c2ccc(Cl)cc2)c([N+](=O)[O-])c(=O)n(C)c1=O`, the Potency was 7.94 µM (active).

In the case of `CCOc1ccccc1N(CC(=O)Nc1ccc(S(=O)(=O)N2CCCC2)cc1)S(C)(=O)=O`, the Potency was 12.6 µM (active).

Turning to `CCCCCCCCCC[n+]1cccc2c3ccccc3ccc21`, the Potency is 0.891 µM (active).

For `COc1cc(NCc2ccc3nc(N)nc(N)c3c2C)cc(OC)c1OC`, the Potency is 0.316 µM (active).

Turning to `Cc1cc(=O)n2nc(N3CCC(C(=O)NCCc4ccc(Cl)cc4)CC3)sc2n1`, the Potency was 12.6 µM (active).

For the compound `CCOC(=O)c1c(NC(=O)CSc2c[nH]c3ccccc23)sc2c1CCCC2`, the Potency is 14.1 µM (active).

Take `CCCn1cc(S(=O)(=O)c2ccc(Cl)cc2)c(=O)c2cc(OC)ccc21`: the Potency is 12.6 µM (active).

For `CCC/C(=N\NC(=O)c1ccco1)c1ccc(Cl)s1`, the Potency is 11.2 µM (active).

In the case of `CCn1c2ccccc2c2c3ncc4cccn4c3ccc21`, the Potency was 14.1 µM (active).

As for `CC1CCN(C(=O)Cn2cc(C(=O)c3ccco3)c3ccccc32)CC1`, the Potency was 14.1 µM (active).

Consider `CC(=O)Oc1ccc(-c2csc(Nc3cccnc3)n2)cc1`, for which the Potency result was “inactive”.

In the case of `COCCN(C(=O)c1ccccc1F)c1nnc(-c2ccc(OC)cc2)s1`, the Potency was 10 µM (active).

Consider `CC(C)=N/N=C1/NC(=O)C(Cc2ccccc2)S1` (stereo not given), for which the Potency is 11.2 µM (active).

`CCOc1ccc(NC(=O)C[n+]2ccc(N(C)C)cc2)cc1`: the Potency is 2.51 µM (active).

As for `O=c1[nH]c(C2CCN(S(=O)(=O)c3cccc([N+](=O)[O-])c3)CC2)nc2c1nnn2Cc1ccccc1`, the Potency is 10 µM (active).

As to `CC(C)OCCCNc1ncnc2c1[nH]c1ccc(F)cc12`, the Potency was 4.47 µM (active).

Regarding `CCCNC(=O)c1nnsc1S(=O)(=O)c1ccc(Cl)cc1`, the Potency result is “inactive”.

Regarding `COc1ccccc1NC(=O)c1ccc(S(=O)(=O)NCc2ccco2)cc1`, the Potency result is “inactive”.

In the case of `Cc1ccc(-c2cc(NC(=O)CCl)n(-c3ccccc3)n2)cc1`, the Potency is 10 µM (active).

Regarding `CCCN(CCC)CCNC(=O)C1c2ccccc2C(=O)N2CCc3ccccc3C12` (stereo not given), the Potency entry was “inactive”.

With `O=c1cc(CSc2ccc(Cl)cc2)nc(-c2ccccn2)[nH]1`, the Potency is 5.01 µM (active).

Turning to `COC(=O)C1C(=O)C2=C(CC1C)NC(C)=C(C(=O)OCCOc1ccccc1)C2c1ccc(C)o1` (stereo not given), the Potency was 14.1 µM (active).

Regarding `Cc1ccc(Cn2c(C)nc3c(c2=O)c2nc4ccccc4nc2n3Cc2ccco2)cc1`, the Potency was 7.08 µM (active).

On to `N#CC(C#N)=C1C=CC=CN1/C(=C\c1ccco1)C(=O)c1ccc(Br)cc1`, for which the Potency is 15.8 µM (active).

As to `Cc1ccc(-c2cc(C(=O)N/N=C/C=C/c3ccco3)c3ccccc3n2)cc1C`, the Potency is 10 µM (active).

For `O=C(c1ccc(S(=O)(=O)Cc2cc(F)ccc2F)c([N+](=O)[O-])c1)N1CCCC1`, the Potency is 12.6 µM (active).

For `Nc1nc(N)nc(-c2cc([N+](=O)[O-])ccc2O)n1`, the Potency result was “inactive”.

For the compound `CC(=O)Nc1sc(C)c(C)c1C(=O)OCC(=O)N(CC(C)C)C1CCS(=O)(=O)C1` (stereo not given), the Potency is 12.6 µM (active).

Turning to `CCOC(=O)c1c(NC(=O)CSc2ccccc2C(=O)O)sc(C)c1C`, the Potency result was “inactive”.

With `Cc1cc(OCCN2CCN(S(=O)(=O)c3ccccc3F)CC2)ccc1C(C)C`, the Potency entry was “inactive”.

In the case of `NC(=O)CC(NC(=O)Cc1ccc(Br)cc1)c1ccc(NC2CC3CCC2C3)c([N+](=O)[O-])c1` (stereo not given), the Potency was 15.8 µM (active).

`CC(=O)N1CCSc2ccc(S(=O)(=O)Nc3ccc(C)cc3)cc21`: the Potency was 10 µM (active).

`COc1cc(/C=C(/C#N)C(=O)NCc2ccccc2)cc(OC)c1OC`: the Potency was 14.1 µM (active).

In the case of `O=C(Nc1ccc(N2CCN(C(=O)c3ccco3)CC2)cc1)c1ccc(F)cc1`, the Potency was 11.2 µM (active).

In the case of `Cc1sc(N/N=C/c2cccnc2)nc1-c1ccccc1`, the Potency was 12.6 µM (active).

Take `COc1ccc2[nH]c3c(c2c1)CCN1C(=O)N([C@@H](C)C(=O)NCCc2ccc(F)cc2)C(=O)[C@]31C`: the Potency is 12.6 µM (active).

For `COc1ccc(CCNC(=O)c2cc3c(=O)n4cccc(C)c4nc3n(Cc3ccco3)c2=N)cc1OC`, the Potency is 12.6 µM (active).

Take `COc1ccccc1OCC(=O)NNc1c2ccccc2nc2ccccc12`: the Potency is 10 µM (active).

`CN1c2ccccc2C(C)(C)C12CC(c1ccc(S(=O)(=O)N3CCCCC3)cc1)=NO2` (stereo not given): the Potency is 5.62 µM (active).
